Test systems include NCI-H23 lung; NCI-H226 lung; NCI-H322M lung; HOP-62 NSCLC; NCI-H460 lung; HOP-92 NSCLC; NCI-H522 lung; A549/ATCC NSCLC; 786-0 renal; COLO 205 colon; DU-145 prostate; K-562 leukemia; MALME-3M melanoma; MDA-MB-231 breast; RXF 393 renal; SF-268 CNS; SF-295 CNS; SF-539 CNS; UACC-257 melanoma; M14 melanoma.
Holding throughout (assay): NCI-60 one-dose screen, 48 h (100 = growth as untreated, 0 = no growth, -100 = all killed)
What all share (conditions): 10 µM unless noted

This is part of a sample that, as a whole, favours compounds with a hit. Of some 83,000 tested, about 20% had one in any assay.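 The test compound was applied at a single concentration to cells in 96-well plates for 48 hours, and percent growth was recorded.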 Unmarked numbers belong to inactive results. Calls of active or inactive are those of the source. The calls were made as follows: active = growth percent below 10; inactive = the rest.

Take `CCN(CC)c1ccc2c(c1)Oc1nc(N)c(C#N)c(N)c1C2Sc1ccc(OC)cc1` (stereo not given): the growth is -25.8% (active) in the assay with NCI-H23 lung; 5.34% (active) in the assay with NCI-H226 lung; 97.6% with NCI-H322M lung; 35.9% with HOP-62 NSCLC; -18.3% (active) in the assay on NCI-H460 lung; 88.3% in the assay on HOP-92 NSCLC. Moreover, the growth was -61.9% (active) in the assay with NCI-H522 lung; 72.8% with A549/ATCC NSCLC; 0.244% (active) with 786-0 renal; -60% (active) in the assay on COLO 205 colon; -0.338% (active) in the assay on DU-145 prostate; 13.5% in the assay with K-562 leukemia. Also, the growth in the assay on MALME-3M melanoma is 1.4% (active); in the assay on MDA-MB-231 breast it was -0.581% (active); in the assay on RXF 393 renal it was -0.0562% (active); in the assay with SF-268 CNS, 16.5%; in the assay with SF-295 CNS, 29.1%; in the assay with SF-539 CNS, -34.6% (active). Besides, the values for the growth in the assay with UACC-257 melanoma and in the assay on M14 melanoma were 92.1% and -16.2% (active), respectively.

`N#Cc1c(-c2ccc(F)cc2)c(C#N)c2c(C#N)c(N)nn2c1N`: the growth with NCI-H23 lung was 96.9%; in the assay with NCI-H226 lung, 82.2%; with NCI-H322M lung, 97.5%; with HOP-62 NSCLC, 81%; in the assay on NCI-H460 lung, 98.7%; with HOP-92 NSCLC it was 76.9%. The growth in the assay with NCI-H522 lung is 85.7%; with A549/ATCC NSCLC, 92%; with 786-0 renal, 94.2%; in the assay with COLO 205 colon it was 98.4%; in the assay on DU-145 prostate it was 89.8%; in the assay on K-562 leukemia, 106%. In addition, the growth with MALME-3M melanoma was 110%; in the assay on MDA-MB-231 breast, 102%; in the assay on RXF 393 renal, 84.4%; in the assay on SF-268 CNS, 93.3%; with SF-295 CNS it was 101%; in the assay on SF-539 CNS it was 90.8%. In addition, the growth in the assay on UACC-257 melanoma is 110%; with M14 melanoma it was 105%.

With `O=c1[nH]nc(-c2ccccc2)c2sc(NC(=S)Nc3ccc(Cl)cc3)nc12`, the growth was 86% in the assay on NCI-H23 lung; 89.3% in the assay on NCI-H226 lung; 100% with NCI-H322M lung; 79.4% in the assay with HOP-62 NSCLC; 97.6% with NCI-H460 lung; 97.2% with HOP-92 NSCLC. Besides, the growth in the assay on NCI-H522 lung is 68.6%; in the assay on A549/ATCC NSCLC, 90.7%; with 786-0 renal, 92.5%; in the assay on COLO 205 colon it was 101%; in the assay with DU-145 prostate it was 94.8%; in the assay with K-562 leukemia, 80.6%. Further, the growth was 105% in the assay on MALME-3M melanoma; 101% with MDA-MB-231 breast; 102% in the assay with RXF 393 renal; 93.3% in the assay with SF-268 CNS; 98.3% in the assay with SF-295 CNS; 98% in the assay with SF-539 CNS. Also, the growth was 104% in the assay on UACC-257 melanoma and 97.4% in the assay with M14 melanoma.

Consider `Cc1ccc2nc3nc4ccc[nH]c4cc3c2c1`, for which the growth is 65.1% in the assay with NCI-H23 lung; 78.4% in the assay on NCI-H226 lung; 72.5% in the assay on NCI-H322M lung; 76.4% in the assay with HOP-62 NSCLC; 53.8% in the assay with NCI-H460 lung; 121% in the assay with HOP-92 NSCLC. The growth was 90.1% in the assay with NCI-H522 lung; 97.6% with A549/ATCC NSCLC; 108% in the assay on 786-0 renal; 82.1% with COLO 205 colon; 108% in the assay with DU-145 prostate; 111% in the assay with K-562 leukemia. For the same compound, the growth with MALME-3M melanoma was 101%; in the assay with MDA-MB-231 breast, 70.3%; in the assay with RXF 393 renal it was 99.6%; in the assay with SF-268 CNS, 94.1%; in the assay on SF-295 CNS, 113%; in the assay with SF-539 CNS it was 83.5%. Besides, the growth with UACC-257 melanoma was 119%; in the assay with M14 melanoma, 110%.

For `Nc1cc(N)nc(SCC(=O)O)n1`, the growth in the assay with NCI-H23 lung is 102%; in the assay with NCI-H226 lung, 103%; with NCI-H322M lung it was 102%; with HOP-62 NSCLC, 104%; in the assay on NCI-H460 lung, 106%; with HOP-92 NSCLC, 97.3%. For the same compound, the growth in the assay with NCI-H522 lung was 79.7%; in the assay on A549/ATCC NSCLC, 88%; in the assay with 786-0 renal it was 99.1%; with COLO 205 colon, 114%; in the assay on DU-145 prostate it was 104%; with K-562 leukemia, 101%. Moreover, the growth with MALME-3M melanoma is 103%; in the assay with MDA-MB-231 breast, 95.4%; in the assay with RXF 393 renal it was 115%; with SF-268 CNS it was 101%; with SF-295 CNS it was 106%; with SF-539 CNS it was 102%. Further, the growth was 84.8% in the assay on UACC-257 melanoma and 102% with M14 melanoma.

Take `COCCc1n(Cc2ccc3ccccc3c2)c2ccccc2[n+]1Cc1ccc2ccccc2c1`: the growth in the assay with NCI-H23 lung was -24.3% (active); in the assay on NCI-H226 lung it was -7.12% (active); in the assay with NCI-H322M lung it was 5.25% (active); in the assay with HOP-62 NSCLC, -19.1% (active); in the assay with NCI-H460 lung it was -65.3% (active); in the assay with HOP-92 NSCLC, -53.1% (active). For the same compound, the growth with NCI-H522 lung is -54.4% (active); in the assay with A549/ATCC NSCLC it was 4.72% (active); in the assay on 786-0 renal, -94.3% (active); in the assay with COLO 205 colon it was -71% (active); in the assay on DU-145 prostate it was 2.65% (active); in the assay on K-562 leukemia, -67.8% (active). The growth in the assay on MALME-3M melanoma was -69.5% (active); with MDA-MB-231 breast it was -74.7% (active); in the assay with RXF 393 renal it was -44.3% (active); with SF-268 CNS, -58.4% (active); with SF-295 CNS, -32.7% (active); with SF-539 CNS it was -8.99% (active). Moreover, the growth in the assay on UACC-257 melanoma was -29.3% (active); with M14 melanoma, -72.2% (active).

For `COc1cc([C@H](C)c2ccc3ccccc3c2)cc(OC)c1OC`, the growth in the assay with NCI-H23 lung was 30.1%; in the assay on NCI-H226 lung it was 68.2%; in the assay with NCI-H322M lung it was 55.9%; with HOP-62 NSCLC, 36.7%; in the assay with NCI-H460 lung, 8.84% (active); in the assay on HOP-92 NSCLC, 66.3%. Besides, the growth in the assay with NCI-H522 lung was 10.1%; with A549/ATCC NSCLC, 24.6%; in the assay with 786-0 renal, 39.6%; in the assay with COLO 205 colon, -3.69% (active); with DU-145 prostate, 17.6%; with K-562 leukemia, 8.51% (active). The growth in the assay on MALME-3M melanoma was 64%; in the assay with MDA-MB-231 breast, 33.8%; in the assay with RXF 393 renal, -10.5% (active); in the assay on SF-268 CNS it was 55.3%; in the assay with SF-295 CNS, 13.5%; in the assay on SF-539 CNS it was -19.3% (active). Further, the figures for the growth in the assay on UACC-257 melanoma and with M14 melanoma were 51.4% and 17.5%, respectively.

These data come from PubChem BioAssay (NCI).
